The text below walks through data of PubChem BioAssay.

In general, inhibition refers to the relative decrease from the control value, in per cent.

SMILES strings stand for the structures. Values without a mark were called inactive. Activity calls are given as the source filed them.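 Rule for the calls, unless noted: active = inhibition above 50%; inactive = the rest.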

One assay in a line: antimalarial activity against Dd2 strain (AID 2302;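 active = growth inhibition above 50% at the single 2 µM test dose, taken to imply half-maximal potency below 2 µM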;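 note: 0% = DMSO untreated growth and 100% = chloroquine plus artemisinin killed control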). Conditions: P. falciparum Dd2 in RBCs, LDH growth readout, 72 h; at 2 µM; hits give high values.
For the compound `COc1cc(C=C(C2=NC(=O)CS2)c2nc3cccnc3n2C)ccc1O`, the growth inhibition is 48%. On the same count and under the same terms, the same measure for `Nc1ccc(-c2nc3cc(C4=N[C@H]5CCCC[C@H]5N4)ccc3o2)cc1[N+](=O)[O-]`: 33%; for `O=[N+]([O-])c1ccc(-c2nc3ccc(C4=N[C@H]5CCCC[C@H]5N4)cc3[nH]2)cc1`: 30%.

With `Oc1c(C=Nn2cnnc2)sc2ccccc12`, the growth inhibition is 68% (active). Same read-out and setting: the same measure for `CC1CCC(C[C@@H](C(=O)N[C@@H](CCC(=O)N2CCCCC2)C(=O)Nc2nccs2)[C@H](C(C)C)N(O)C=O)CC1` (some centres not stated): 70% (active). Still for that read-out and setting: the same measure for `CCC[C@@H](C(=O)NCCc1cccc(OC)c1)N1C(=O)c2c(ccc(OC)c2OC)C1C(=O)Nc1c(C)cccc1C` (some centres not stated): 32%; for `CN(C)c1nc(NCc2ccccc2)nc(NN=Cc2cc([N+](=O)[O-])ccc2O)n1`: 90% (active). Same read-out and setting: the same measure for `c1cc2nc(CCCCc3nc4ccc(C5=N[C@H]6CCCC[C@H]6N5)cc4[nH]3)[nH]c2cc1C1=N[C@H]2CCCC[C@H]2N1`: 88% (active). On to `CCCCCC(C)C(C)c1cc(O)c2c(c1)OC(C)(C)CC2=Cc1ccncc1` (configuration not stated), for which the growth inhibition was 78% (active). The same measure, in the same setting: under `CCCO[C@H](C(=O)OC)[C@@H](CC1Cc2ccccc2C1)C(=O)NCCC1=CCCCC1` stands 57% (active); under `O=C(NN=Cc1nc2ccccc2[nH]1)c1cccc([N+](=O)[O-])c1`, 82% (active); under `O=C(/C=C/c1ccc(Cl)c(Cl)c1)NCCCCCN1CC[C@H](c2c[nH]c3ccccc23)[C@H](O)C1`, 9%.

As for `ON=C1CCc2cc(-c3nc(-c4ccc(OCCN5CCCCC5)cc4)[nH]c3-c3ccncc3)ccc21`, the growth inhibition was 54% (active). Still for that read-out and setting: the same measure for `COc1ccc2nc(/N=C(/N)NC(=O)Nc3ccccc3)nc(C)c2c1`: 15%; for `C=CC[C@H](C[C@H](O)[C@H](Cc1ccccc1)NC(=O)c1ccc(-n2cccn2)cc1)C(=O)NC1CCCCC1`: 0%; for `O=C(NC=Nc1cc([N+](=O)[O-])c(-c2ccncc2)n1-c1ccccc1)c1cccc(O)c1`: 56% (active). For the compound `C=CC[C@H](C[C@H](O)[C@H](Cc1ccccc1)NC(=O)c1ccc(-c2cccnn2)cc1)C(=O)NC1CCCCC1`, the growth inhibition is -1%. Still for that read-out and setting: the same measure for `Cc1ccc(-c2cncc(-c3cc(NC4CCN(Cc5ccccc5)CC4)nc(-c4ccccc4)n3)c2)cc1`: 66% (active); for `CCn1c(C=Cc2cc(Br)ccc2O)nc2ccccc2c1=O`: 95% (active); for `CN(Cc1cnc2nc(N)nc(N)c2n1)c1ccc(C(=O)N[C@H](CCC(=O)O)C(=O)O)cc1`: 44%. As to `Cc1cc(C)c2c(c1)C(=NO)CCN2`, the growth inhibition is 2%. On the same count and under the same terms, under `Cc1cc(-c2cc(-c3ccc(OCCN(C)C)cc3)[nH]c2-c2ccc3c(c2)CCC3=NO)ccn1` stands 92% (active); under `O=C(NC=Nc1cc([N+](=O)[O-])c(-c2cccnc2)n1-c1ccc(O)cc1)c1ccccc1`, 62% (active); under `O=[N+]([O-])c1cccc(-c2nc3ccc(C4=N[C@H]5CCCC[C@H]5N4)cc3[nH]2)c1`, 81% (active). Same read-out and setting: under `CN(C)CCCOc1ccc(-c2nc(-c3ccc4c(c3)CCC4=NO)c(-c3ccncc3)[nH]2)cc1` stands 63% (active); under `CN(C)C(=S)NN=Cc1cccc(O)c1O`, 55% (active); under `Nc1cc(C=Cc2ccc(O)cc2)nc2ccccc12`, 14%. On the same count and under the same terms, under `COc1ccc(Nc2nc(NN=Cc3ccc(O)cc3)nc(Nc3ccc([N+](=O)[O-])cc3)n2)cc1` stands 16%; under `O=[N+]([O-])c1ccc(Nc2nc(NN=Cc3cc(Cl)cc(Cl)c3O)nc(Nc3ccccc3)n2)cc1`, 72% (active); under `CCOc1cc(C=Cc2nc3ccccc3c(=O)[nH]2)cc(Cl)c1O`, 90% (active).

In the case of `CN(C)c1cc(NN=Cc2cc(Cl)ccc2O)nc(N(C)C)n1`, the growth inhibition was 98% (active). Same read-out and setting: the same measure for `CC(=NNC(N)=O)C1=C(O)C(c2ccccc2)N(C2CCCCC2)C1=O` (configuration not stated): 96% (active).

For `ON=C1CCc2cc(-c3cc(-c4ccc(OC5CCNCC5)cc4)oc3-c3ccncc3)ccc21`, the growth inhibition was 99% (active).

Another assay can be described thus: HepG2 cytotoxicity, primary screen, cytotoxicity control for P. falciparum antimalarial project, cell-based, ATP luminescence (AID 2303).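 Note: 0% = DMSO wells and 100% = digitonin-killed cells.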 Conditions: HepG2 viability, 24-48 h, at 10 µM, hits give high values.
As for `COc1cc(C=C(C2=NC(=O)CS2)c2nc3cccnc3n2C)ccc1O`, the inhibition was 7%. Same read-out and setting: the same measure for `Nc1ccc(-c2nc3cc(C4=N[C@H]5CCCC[C@H]5N4)ccc3o2)cc1[N+](=O)[O-]`: 16%; for `O=[N+]([O-])c1ccc(-c2nc3ccc(C4=N[C@H]5CCCC[C@H]5N4)cc3[nH]2)cc1`: -1%. On the same count and under the same terms, the same measure for `Oc1c(C=Nn2cnnc2)sc2ccccc12`: -4%. The same measure, in the same setting: the same measure for `CC1CCC(C[C@@H](C(=O)N[C@@H](CCC(=O)N2CCCCC2)C(=O)Nc2nccs2)[C@H](C(C)C)N(O)C=O)CC1` (some centres not stated): 38%; for `CCC[C@@H](C(=O)NCCc1cccc(OC)c1)N1C(=O)c2c(ccc(OC)c2OC)C1C(=O)Nc1c(C)cccc1C` (some centres not stated): 6%. Turning to `CN(C)c1nc(NCc2ccccc2)nc(NN=Cc2cc([N+](=O)[O-])ccc2O)n1`, the inhibition is 48%. Same read-out and setting: under `c1cc2nc(CCCCc3nc4ccc(C5=N[C@H]6CCCC[C@H]6N5)cc4[nH]3)[nH]c2cc1C1=N[C@H]2CCCC[C@H]2N1` stands 5%; under `CCCCCC(C)C(C)c1cc(O)c2c(c1)OC(C)(C)CC2=Cc1ccncc1` (configuration not stated), -8%. Still for that read-out and setting: the same measure for `CCCO[C@H](C(=O)OC)[C@@H](CC1Cc2ccccc2C1)C(=O)NCCC1=CCCCC1`: 6%; for `O=C(NN=Cc1nc2ccccc2[nH]1)c1cccc([N+](=O)[O-])c1`: -3%. Same read-out and setting: the same measure for `O=C(/C=C/c1ccc(Cl)c(Cl)c1)NCCCCCN1CC[C@H](c2c[nH]c3ccccc23)[C@H](O)C1`: 12%; for `ON=C1CCc2cc(-c3nc(-c4ccc(OCCN5CCCCC5)cc4)[nH]c3-c3ccncc3)ccc21`: 73% (active). `COc1ccc2nc(/N=C(/N)NC(=O)Nc3ccccc3)nc(C)c2c1`: the inhibition was 3%.

As to `C=CC[C@H](C[C@H](O)[C@H](Cc1ccccc1)NC(=O)c1ccc(-n2cccn2)cc1)C(=O)NC1CCCCC1`, the inhibition is 1%. On the same count and under the same terms, the same measure for `O=C(NC=Nc1cc([N+](=O)[O-])c(-c2ccncc2)n1-c1ccccc1)c1cccc(O)c1`: 2%; for `C=CC[C@H](C[C@H](O)[C@H](Cc1ccccc1)NC(=O)c1ccc(-c2cccnn2)cc1)C(=O)NC1CCCCC1`: 2%. Still for that read-out and setting: under `Cc1ccc(-c2cncc(-c3cc(NC4CCN(Cc5ccccc5)CC4)nc(-c4ccccc4)n3)c2)cc1` stands -2%. The same measure, in the same setting: under `CCn1c(C=Cc2cc(Br)ccc2O)nc2ccccc2c1=O` stands 6%; under `CN(Cc1cnc2nc(N)nc(N)c2n1)c1ccc(C(=O)N[C@H](CCC(=O)O)C(=O)O)cc1`, 65% (active). Regarding `CCN1CCN(c2cc(C)c3cc(NC(=O)c4ccc(C(C)(C)C)cc4)ccc3n2)CC1`, the inhibition is 34%. Same read-out and setting: the same measure for `Cc1cc(C)c2c(c1)C(=NO)CCN2`: 2%; for `Cc1cc(-c2cc(-c3ccc(OCCN(C)C)cc3)[nH]c2-c2ccc3c(c2)CCC3=NO)ccn1`: -13%. Still for that read-out and setting: the same measure for `O=C(NC=Nc1cc([N+](=O)[O-])c(-c2cccnc2)n1-c1ccc(O)cc1)c1ccccc1`: 17%; for `O=[N+]([O-])c1cccc(-c2nc3ccc(C4=N[C@H]5CCCC[C@H]5N4)cc3[nH]2)c1`: 4%; for `CN(C)CCCOc1ccc(-c2nc(-c3ccc4c(c3)CCC4=NO)c(-c3ccncc3)[nH]2)cc1`: 68% (active).

On to `CN(C)C(=S)NN=Cc1cccc(O)c1O`, for which the inhibition is 11%.

Turning to `Nc1cc(C=Cc2ccc(O)cc2)nc2ccccc12`, the inhibition was 15%. Take `COc1ccc(Nc2nc(NN=Cc3ccc(O)cc3)nc(Nc3ccc([N+](=O)[O-])cc3)n2)cc1`: the inhibition is -1%. Still for that read-out and setting: under `O=[N+]([O-])c1ccc(Nc2nc(NN=Cc3cc(Cl)cc(Cl)c3O)nc(Nc3ccccc3)n2)cc1` stands 29%. `CCOc1cc(C=Cc2nc3ccccc3c(=O)[nH]2)cc(Cl)c1O`: the inhibition is 25%. Turning to `CN(C)c1cc(NN=Cc2cc(Cl)ccc2O)nc(N(C)C)n1`, the inhibition was 3%.

On to `CC(=NNC(N)=O)C1=C(O)C(c2ccccc2)N(C2CCCCC2)C1=O` (configuration not stated), for which the inhibition is 59% (active).

For the compound `ON=C1CCc2cc(-c3cc(-c4ccc(OC5CCNCC5)cc4)oc3-c3ccncc3)ccc21`, the inhibition was 34%.
